Screening results from PubChem.
Shown are actives, neighbours in structure and some others; about 7.3% of the full set was active somewhere.
SMN2 splice enh: increases expression of the SMN2 splice variant; HEK293 SMN2-luciferase splicing reporter, luminescence, 30-36 h; Potency, µM (doses to about 46.1 µM), usual class: activators; 2.8% of 210,000 active; AID 1458; further: nearly all actives have a fitted effect of over 55% in size
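qHTS luciferase splicing reporter: luminescence rises when SMN2 exon 7 is included in transfected HEK293 cells. Compound exposure lasted 30-36 h at 37C, with 4.5 mM final sodium butyrate as control, followed by a ONE-Glo read.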
FLuc modulator: firefly luciferase modulation, counter-screen for miR-21 project; purified FLuc, Km substrates, luminescence inhibition; AID 588342; Potency, µM (highest dose often 57.5 µM), most hits filed as inhibitors; P08659; 6.9% of 360,000 active; further: nearly all actives have a fitted effect of over 55% in size
Target sequence (P08659 whole entry, looked up): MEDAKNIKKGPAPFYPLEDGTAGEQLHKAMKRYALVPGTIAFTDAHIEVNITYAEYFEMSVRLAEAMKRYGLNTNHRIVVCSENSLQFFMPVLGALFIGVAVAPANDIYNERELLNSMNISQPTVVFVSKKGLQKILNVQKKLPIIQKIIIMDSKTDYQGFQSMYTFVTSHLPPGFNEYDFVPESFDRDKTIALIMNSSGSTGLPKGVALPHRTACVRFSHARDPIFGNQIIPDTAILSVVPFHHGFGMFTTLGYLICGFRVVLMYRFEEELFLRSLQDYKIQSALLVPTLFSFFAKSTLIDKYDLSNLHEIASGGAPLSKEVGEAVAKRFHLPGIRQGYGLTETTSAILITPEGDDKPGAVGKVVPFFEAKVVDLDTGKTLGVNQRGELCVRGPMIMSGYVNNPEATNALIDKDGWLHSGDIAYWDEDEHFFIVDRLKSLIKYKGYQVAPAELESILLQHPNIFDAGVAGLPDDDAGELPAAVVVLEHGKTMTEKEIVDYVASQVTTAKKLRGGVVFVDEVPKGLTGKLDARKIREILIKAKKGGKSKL
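Purified P. pyralis luciferase, 10 nM final, with Km-level 10 uM D-luciferin and 10 uM ATP in 50 mM Tris acetate pH 7.5, 10 mM Mg acetate, 0.01% Tween-20, 0.05% BSA; 6-point qHTS titration about 60 µM downward; luminescence read.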
Rab9 prom act: Rab9 promoter activation | AID 485297 | 2.8% of 320,000 active | Huh7 Rab9 promoter-luciferase reporter, luminescence, 24 h | Potency, µM (series often up to 9.22 µM), usual class: activators; further: nearly all actives have a fitted effect of over 60% in size
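Luminescence read-out: Huh7 cells stably expressing Rab9-luciferase, treated 24 h with compound at 37 °C, then lysed with luciferase reagent for 10 min at ambient before reading.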
ELG1 genotox: genotoxicity induction in ELG1-luciferase HEK293T cells | HEK293T ELG1-luciferase reporter, luminescence, 16 h | Potency, µM (top dose mostly 46 µM), usual class: activators | 1.3% of 330,000 active | AID 504466; further: nearly all actives have a fitted effect of over 60% in size
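ELG1-luciferase HEK293T cells, 2,000/well; compound pinned in; 16 hr, 37 °C, 5% CO2; ONE-Glo, 30 min RT; luminescence on CCD imager.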
Luc counter: counter-screen: inhibitors of Kinase-Glo firefly luciferase; Kinase-Glo luciferase, ATP luminescence, 8 min; Q27757; 0.28% of 200,000 active; Potency, µM (series often up to 38.3 µM), usual class: inhibitors; further: nearly all actives have a fitted effect of over 60% in size
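Luminescence was the read-out, taken after 8-minute incubation at ambient temperature. Luciferase turned over luciferin with 10 uM ATP in imidazole pH 7.2 buffer containing KCl, MgCl2, Tween 20 and BSA.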
NPC1 promoter act: activates the NPC1 promoter. Huh7 NPC1 promoter luciferase reporter, 24 h. Potency, µM (doses to about 9.22 µM), actives largely listed as activators. 2.4% of 320,000 active; further: nearly all actives have a fitted effect of over 60% in size
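Cells: Huh7 expressing luciferase under the NPC1 promoter, 1500/well. Seeded 2 h, compound added, incubated 24 h at 37 °C. Luciferase reagent, 10 min ambient, then luminescence.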
Hits are given with their value; – = inactive; ? = inconclusive; · = no result given; [ ] = dose if it differs, or a comment. The call rests on the fitted dose curve; in most records, active means well fitted curve in the direction sought with a large enough effect; inconclusive means small, poorly fitted or top-dose-only effect, or another doubt; inactive means no such curve, though single readings can be large; an effect the other way counts as inactive or inconclusive.

SMILES	SMN2 splice enh	FLuc modulator	Rab9 prom act	ELG1 genotox	Luc counter	NPC1 promoter act
O=C(OCc1ccc(F)cc1)c1cc(=O)c2ccccc2o1	·	15.1µM	–	–	·	–
O=[N+]([O-])c1ccc2nc(-c3ccccc3[N+](=O)[O-])[nH]c2c1	–	?	–	–	–	–
O=C(N/N=C/c1sc(=O)n(-c2ccccc2)c1Cl)c1ccccc1	7.1µM	6µM	1.8µM	–	–	1.6µM
O=C(NC1=NCCS1)c1ccc(Cl)c(Cl)c1	·	4.8µM	0.63µM	?	·	0.63µM
Cc1ccccc1C1CC(=O)Oc2cc(C)c(Br)c(C)c21 (configuration not stated)	·	·	·	·	–	·
Oc1ccc(Br)cc1-c1cc(-c2ccccc2Cl)[nH]n1	·	?	–	–	·	–
CCCCCN(C(=O)CCC(=O)OCC(=O)c1ccc(CCC)cc1)c1c(N)n(CCCC)c(=O)[nH]c1=O	·	2.7µM	–	–	·	–
Cc1cc(C(=O)Cn2nnc3ccccc3c2=O)c(C)n1Cc1cccs1	–	0.6µM	0.45µM	2.6µM	–	0.35µM
Cc1ccc(C(=O)Nc2cnc3ccccc3c2)cc1	·	0.076µM	?	?	?	?
O=C(CSc1nc2c([nH]c3ccccc32)c(=O)n1-c1cccc(Cl)c1)c1ccccc1	·	–	·	·	·	·
Nc1ccc(C(=O)N2N=C(c3ccc(F)cc3)CC2(O)C(F)(F)F)cc1 (configuration not stated)	·	?	–	–	·	–
CC(C)(C)C1CCc2onc(C(=O)Nc3sc4c(c3C#N)CCCC4)c2C1 (configuration not stated)	–	?	·	·	·	·
COc1ccccc1/C=N/NC(=O)c1cccc(NC(=O)c2ccccc2Cl)c1	–	?	–	–	–	–
CCCCn1c(=N)c(S(=O)(=O)c2ccc(Cl)cc2)cc2c(=O)n3cccc(C)c3nc21	–	–	·	·	·	·
Cc1ccc(-c2noc(CN3CCOCC3)n2)cc1	?	17µM	2.8µM	?	–	3.2µM
COc1ccc2c(c1)O[C@@H](c1ccc3c(c1)OCO3)[C@H](OC(=O)NC1CCCC1)C2=O	–	·	·	·	–	·
O=C(NCCc1ccc(Cl)cc1)c1ccc2nccnc2c1	·	11µM	4µM	–	·	2.2µM
CCOC(=O)CC(NC(=O)CCc1c(C)nc2c(c(C)nn2-c2ccc(C)c(C)c2)c1C)c1ccc(C)cc1 (configuration not stated)	–	–	·	·	·	·
COc1cc(OC)c(OC)cc1/C=C1\Oc2cc(OS(C)(=O)=O)ccc2C1=O	·	–	–	–	·	–
CC(C)[C@@H]1C(=O)N(S(C)(=O)=O)[C@H]2CCN(C(=O)/C=C\CN3CCCCC3)[C@@H]12	·	·	·	·	–	·
Cc1cc2c(cc1S(=O)(=O)N(CCO)Cc1ccccc1)OCC(=O)N2	·	–	·	·	·	·
O=C(Cc1cccc2ccccc12)Nc1nc2ccccc2[nH]1	–	–	–	–	–	–
O=C(O)c1ccccc1-c1cn2cc(Cl)ccc2n1	–	7.6µM	?	–	?	–
CCOC(=O)CCCn1ncn2c(cc3occc32)c1=O	–	?	–	21µM	–	–
O=C(N/N=C/c1cccc2cccnc12)c1ccccc1O	·	7.57µM	–	20.6µM	·	–
SMILES	SMN2 splice enh	FLuc modulator	Rab9 prom act	ELG1 genotox	Luc counter	NPC1 promoter act
CCOc1ccc2nc(NC(=O)CCC(=O)c3cccs3)sc2c1	13µM	1.9µM	4.5µM	10µM	–	3.2µM
CCOCCCN1C(=O)c2[nH]nc(-c3ccccc3O)c2C1c1ccc(CC)cc1 (configuration not stated)	–	–	·	·	·	·
COc1ccc(CN(C(=O)c2cc3ccccc3oc2=O)C2CCS(=O)(=O)C2)cc1OC (configuration not stated)	?	19µM	?	?	·	3.98µM
Cc1ccc(-n2ncc3c(SCC(=O)NNC(=O)C(C)C)ncnc32)cc1	·	7.6µM	–[1.84 µM]	–	·	–
CCCCN1CC(c2nc3ccccc3n2CCCCOc2cc(C)ccc2C)CC1=O (configuration not stated)	·	–	·	·	·	·
COc1cccc(S(=O)(=O)NCC(=O)Nc2ccc(C(C)(C)C)cc2)c1	–	?	–	–	–	–
COc1cc(NC(=O)c2ccc(Cl)cc2)c2ncccc2c1	·	?	–	–	·	–
CC(C)Sc1nsc2nc(=O)c(/C=C3\C=Nc4ccccc43)c(N)n12	–	24µM	–	–	–	–
CCOC(=O)c1c(S(=O)(=O)N2CCC(C(=O)NCc3cccc(OC)c3)CC2)c(C)n(C)c1C	·	–	·	·	·	·
O=C(/C=C/c1ccccc1)/C=C/c1ccccc1	–	3.4µM	–	–	–	–
O=C(Nc1cccc([N+](=O)[O-])c1)c1ccccc1	·	?	–	–	·	–
Cc1nnc(N2CCCC(C(=O)NCCc3ccc(Cl)cc3)C2)c2nn(-c3ccccc3)c(C)c12 (configuration not stated)	·	–	·	·	·	·
Cn1cnc2cc(NC(=O)c3ccco3)ccc21	7.1µM	19µM	?	7.3µM	–	2.8µM
COc1cc(/C=N\n2cnnc2)ccc1OCC(=O)Nc1ccc(C)cc1	–	–	–	–	–	–
COc1ccc(N2C(S)=C(C#N)C(=O)NC23CCCCC3)cc1	·	26.9µM	–	–	–	–
Cc1cc([N+](=O)[O-])ccc1NC(c1nnc(-c2ccccc2)o1)c1ccccc1F (configuration not stated)	·	–	·	·	·	·
Nc1cccc2c1C(=O)N(C(=O)/C=C/c1cccc(Br)c1)C2=O	·	?	–	–	·	–
COc1cccc(NC(=O)/C=C/c2ccc([N+](=O)[O-])cc2)c1	·	6µM	?	–	·	?
COc1ccc2nc(NC(=O)c3sc4nc(C)cc(C)c4c3N)sc2c1	·	0.12µM	?	?	·	?
N#Cc1c(NC(=O)c2ccncc2)sc2c1CCC2	?	13.5µM	–	–	–	–
O=C1c2ccccc2C(=O)N1CCC1=CCCCC1	–	15µM	–	?	–	–
Nc1nc2c(C(=O)N3CCOCC3)nnn2c2ccccc12	·	12µM	3.16µM	?	·	3.16µM
CCOc1ccc(NC(=NCc2ccc3c(c2)OCO3)SC2CC(=O)N(c3ccccc3)C2=O)cc1 (configuration not stated)	–	–	–	–	–	–
CCN(CC)CCCNC(=O)c1ccc(Cc2nc3ccccc3[nH]2)cc1	·	·	·	·	–	·
O=C(O)CCC/C=C\C[C@@H]1[C@@H](/C=C/[C@H](O)C2Cc3ccccc3C2)[C@@H](F)C[C@@H]1O	·	·	?	·	·	–
SMILES	SMN2 splice enh	FLuc modulator	Rab9 prom act	ELG1 genotox	Luc counter	NPC1 promoter act
CN(C)c1ccc(-c2nc(-c3cccs3)c(-c3cccs3)[nH]2)cc1	–	?	·	·	·	·
CCC(=O)C(C(=O)OC)[C@H](CCc1ccccc1)NC(=O)OC (some centres not stated)	–	·	·	·	–	·
NS(=O)(=O)c1cccc(NC(=O)c2cccc(Oc3ccccc3)c2)c1	·	11µM	–	–	·	–
CC(C)c1cc(C(=O)Nc2cccnc2)no1	35µM	–[2.3 µM]	2.8µM	?	?	4µM
Cc1ccc(C(=O)c2coc3ccc(O)cc23)cc1	·	1.1µM	–	?	·	?
CC(C)(C)c1ccc(-c2nc(C#N)c(N3CCC(C(N)=O)CC3)o2)cc1	·	21µM	–	–	·	–
O=C(NC(=S)NC1CCCCC1)c1ccccc1	·	15µM	?	?	·	?
Brc1c(-c2ccc3c(c2)OCO3)nc2ncccn12	·	23.9µM	?	?	–	–
CCOc1ccc(NC(=O)c2ccc3nc(Cc4ccccc4)oc3c2)cc1	·	–	·	·	·	·
